35 molecules from PubChem BioAssay (Tox21) can be followed below.

Structures are written as SMILES. Results filed as inconclusive are left out. A call without a number means that no potency is given here. The source made the active and inactive calls. The call rests on the fitted dose curve; in most records, active means well fitted curve in the direction sought with a large enough effect in the repeat runs; inconclusive means weak or mixed curves; inactive means no such curve, though single readings can be large; an effect the other way counts as inactive or inconclusive.
Further: nearly all actives have a fitted effect of over 50% in size.

Test system in the first assay: not listed separately
Kind of assay: qHTS assay to identify small molecule antagonists of the retinoid-related orphan receptor gamma (ROR-gamma) signaling pathway - cell viability counter screen (AID 1159520). To be noted: Tet-on RORgamma CHO cells viability, ATP luminescence, 16 h; series mostly up to 92.4 µM. Summed up:
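Tet-on ROR gamma CHO cells (1,000/well) were plated 4 hr, given compounds in DMSO for 2 hr at 37 C, then induced with 1 uM final doxycycline for 16 hr. Viability was read as ATP by CellTiter-Glo luminescence after 30 min.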
As for `C=CCCCCCCCCC=O`, the result was inactive.
The same measure, in the same setting: the same measure for `CCCCCCCCCCCCN(CCCCCCCCCCCC)CCCCCCCCCCCC`: “inactive”.
Still for that read-out and setting: the same measure for `ClC(Cl)(Br)Br`: “inactive”; for `N=C(N)c1ccc2cc(OC(=O)c3ccc(N=C(N)N)cc3)ccc2c1`: “inactive”.
Same read-out and setting: the same measure for `CCCCCCCCCCCCCCCCC`: “inactive”; for `CCOC(=O)c1c(C)n(C)c2ccc(O)cc12`: “inactive”; for `Cc1cc2c(cc1S(N)(=O)=O)S(=O)(=O)CCC2`: “inactive”.
With `CCCCCCCCCCCC`, the result was inactive.
Still for that read-out and setting: the same measure for `CC(C)NC(=O)NC(C)C`: “inactive”.

A further assay addresses Nuclear receptor ROR-gamma (Homo sapiens) (UniProt P51449). Kind of assay: qHTS assay to identify small molecule antagonists of the retinoid-related orphan receptor gamma (ROR-gamma) signaling pathway (AID 1159521; further: potency means the concentration at half of the fitted maximal effect). The note with it: Tet-on RORgamma CHO cells, RORE-luciferase, 16 h; series mostly up to 42.5 µM. The method, boiled down: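 RORγ antagonism is scored from reduced reporter luminescence in Tet-on CHO cells. Induction used 1 uM final doxycycline hyclate for 16 h at 37 C, following a 2 h compound exposure.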
For orientation: In qHTS, concentration-response curves come from the screen itself.
For the molecule `CS(=O)(=O)O`, the Potency entry is “inactive”.
Same read-out and setting: next, `CCOC(C)(C)C`: “inactive”; `O=Cc1cccc([N+](=O)[O-])c1`: “inactive”; `N=C(N)c1ccc(OCCCOc2ccc(C(=N)N)cc2)cc1`: “inactive”.
As for `NC(=O)COCCN1CCN(C(c2ccccc2)c2ccc(Cl)cc2)CC1` (centres undefined), the Potency is 2660 nM (active).
Same read-out and setting: next, `C/C=C(\C)C#N`: “inactive”.
On the same count and under the same terms, next, `CCCCCCOC(=O)CCCCC(=O)OCCCCCC`: “inactive”; `C[C@@H]1CCN(C(=O)[C@H](CCCN=C(N)N)NS(=O)(=O)c2cccc3c2NC[C@H](C)C3)[C@@H](C(=O)O)C1`: “inactive”; `CCc1nccnc1CC`: “inactive”.
Same read-out and setting: the same measure for `COC(C)(C)CCCC(C)CC=O` (centres undefined): “inactive”; for `CCCc1cc(C(N)=S)ccn1`: “inactive”.
For `O=C(O)CCCl`, the Potency result was “inactive”.
Same read-out and setting: next, `O=C(O)c1ccccc1OP(=O)(O)O`: “inactive”.
Same read-out and setting: the same measure for `Cn1cc(S(C)=O)c(=O)c2ccc(F)cc21` (centres undefined): “inactive”.
The same measure, in the same setting: the same measure for `O=c1[nH]c(=O)n([C@H]2C[C@H](O)[C@@H](CO)O2)cc1I`: “inactive”; for `CC(=O)Nc1ccc(S(N)(=O)=O)cc1`: “inactive”.
`C=C(C)C(=O)OCCCCCCCC(C)C`: the Potency entry is “inactive”.
Same read-out and setting: the same measure for `CC(C)(CC(=O)O)C(=O)O`: “inactive”; for `CO[C@]12C[C@@H](COC(=O)c3cncc(Br)c3)CN(C)[C@@H]1Cc1cn(C)c3cccc2c13`: “inactive”.
Same read-out and setting: next, `CC(=O)CC(C)C`: “inactive”; `O=[N+]([O-])c1ccc(F)cc1F`: “inactive”.
On the same count and under the same terms, the same measure for `Nc1c[n+](N2CCOCC2)no1`: “inactive”; for `CC/C=C\CCOC(C)=O`: “inactive”; for `COC(=O)NN`: “inactive”.
As for `C1CN(CCOCCN2CCOCC2)CCO1`, the Potency entry is “inactive”.
On the same count and under the same terms, next, `C[C@H]1C[C@@H](O)CC(C)(C)C1`: “inactive”; `C=CCCCCCCCCC=O`: “inactive”.
The same measure, in the same setting: next, `CCCCCCCCCCCCN(CCCCCCCCCCCC)CCCCCCCCCCCC`: “inactive”.
On the same count and under the same terms, next, `ClC(Cl)(Br)Br`: “inactive”; `N=C(N)c1ccc2cc(OC(=O)c3ccc(N=C(N)N)cc3)ccc2c1`: “inactive”.
As for `CCCCCCCCCCCCCCCCC`, the Potency result was “inactive”.
On the same count and under the same terms, next, `CCOC(=O)c1c(C)n(C)c2ccc(O)cc12`: “inactive”; `Cc1cc2c(cc1S(N)(=O)=O)S(=O)(=O)CCC2`: “inactive”; `CCCCCCCCCCCC`: “inactive”.
On the same count and under the same terms, the same measure for `CC(C)NC(=O)NC(C)C`: “inactive”.
